Test results taken from PubChem BioAssay (EPA / NIEHS).
Several values for one entry are separate records, joined by “and”; a condition that tells them apart may be missing. Equal values may be shown once. Results filed as inconclusive are left out. Some structures have more than one record in an assay (separate samples or runs), and their calls can disagree. Activity calls are given as the source filed them. Rule for the calls, unless noted: active = hit-call score of the fitted dose curve at least 0.9, where 1 is the maximum; inactive = score below 0.9.

Assays:
[1] = target: Estrogen-related receptor gamma (Homo sapiens) (UniProt P62508); assay: ATG_ERRg_TRANS: Attagene TRANS-FACTORIAL HepG2 Assay for human Estrogen-Related Receptor gamma (ERRg) (AID 2282977; active = hit-call score of the fitted dose curve at least 0.9, where 1 is the maximum;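 note: hits increase reporter signal over DMSO so potencies reflect activators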); conditions: HepG2 Attagene TRANS reporter, ERRg transactivation
How it was run: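 HepG2 cells transiently transfected with multiplexed GAL4-UAS reporter units and chimeric NR-Gal4 constructs were exposed to test chemicals for 24 h. Reporter mRNA was measured by RT-PCR, 6-FAM primer extension, HpaI digestion and capillary electrophoresis; gain-of-signal versus DMSO.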

[2] = ATG_M_06_TRANS: Attagene TRANS-FACTORIAL HepG2 Assay for M06 Transcription Factor (Internal Marker) (AID 2282983; active = hit-call score of the fitted dose curve at least 0.9, where 1 is the maximum); conditions: HepG2 Attagene TRANS M06 internal marker reporter
How it was run: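 After a 24 h chemical treatment of transfected HepG2, RNA underwent DNase I treatment, reverse transcription and reporter-specific PCR; labelled, HpaI-digested products were sized by capillary electrophoresis. Signal increase relative to DMSO defined activity.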

[3] = ATG_M_32_TRANS: Attagene TRANS-FACTORIAL HepG2 Assay for M32 Transcription Factor (Internal Marker) (AID 2282984; active = hit-call score of the fitted dose curve at least 0.9, where 1 is the maximum;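 note: transcript level of a background control reporter unit measured by RT-PCR and capillary electrophoresis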); conditions: HepG2 Attagene TRANS M32 internal marker reporter
How it was run: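 Capillary electrophoresis of 6-FAM-labelled reporter fragments gives the signal; data fitted for gain over DMSO negative control. Source: HepG2 cells bearing transient multiple reporter transcription units, 24 h exposure.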

[4] = target: Nuclear respiratory factor 1 (Homo sapiens) (UniProt Q16656); assay: ATG_NRF1_CIS: Attagene CIS-FACTORIAL HepG2 Assay for human Nuclear Respiratory Factor 1 (NRF1) Orphan Gene (AID 2282987); conditions: HepG2 NRF1 cis-element reporter, Attagene multiplex; actives raise or lower the signal
How it was run: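 Reporter mRNA induction or loss in HepG2 cells after 24 h dosing; cis-regulated reporter constructs report endogenous transcription-factor activity. Quantified by RT-PCR/capillary electrophoresis fluorescence, DMSO-referenced.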

[5] = ATG_NFI_CIS: Attagene CIS-FACTORIAL HepG2 Assay for human Nuclear Factor I (NFI) (AID 2282989); conditions: HepG2 cis-regulatory reporter, NFI response element transcription; actives raise or lower the signal
How it was run: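 Multiplexed cis-reporter system in human HepG2 cells reports native TF activity as reporter mRNA induction 24 h post-dose. Fragments labelled with 6-FAM, HpaI-digested and resolved by capillary electrophoresis; activity fitted both directions versus DMSO.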

[6] = target: Myc proto-oncogene protein (Homo sapiens) (UniProt P01106); assay: ATG_Myc_CIS: Attagene CIS-FACTORIAL HepG2 Assay for human Myelocytomatosis (Myc) Proto-Oncogene Transcription Factor (AID 2282990); conditions: HepG2, Attagene cis-reporter transcription factor activity; actives raise or lower the signal
How it was run: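 Transiently transfected HepG2 cells bearing cis-promoter reporter units for endogenous transcription factors; 24 h exposure. Reporter mRNA measured by RT-PCR, 6-FAM primer extension, HpaI cut and capillary electrophoresis; bidirectional fit relative to DMSO.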

[7] = ATG_NF_kB_CIS: Attagene CIS-FACTORIAL HepG2 Assay for human Nuclear Factor Kappa B (NF-kB) (AID 2282991); conditions: HepG2 Attagene cis-factorial NF-kB reporter mRNA; actives raise or lower the signal
How it was run: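 DMSO served as negative control and baseline for bidirectional curve fitting. Transiently transfected HepG2 cells were dosed for 24 h, then reporter transcripts were measured by RT-PCR with capillary electrophoresis detection.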

[8] = ATG_NRF2_ARE_CIS: Attagene CIS-FACTORIAL HepG2 Assay for human Nuclear Factor Erythroid 2 Related Factor 2 (NFR2) response to Antioxidant Response Elements (ARE) (AID 2282992); conditions: HepG2 Attagene ARE/NRF2 reporter, transcription factor activity; actives raise or lower the signal;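 for AC50: reporter mRNA level measured by RT-PCR and capillary electrophoresis fluorescence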
How it was run: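 HepG2 cells transiently transfected with multiplexed cis-regulated reporter transcription units measure endogenous transcription factor activity. Reporter mRNA at 24 h is quantified by RT-PCR, fluorescent labelling and capillary electrophoresis, with bidirectional fitting relative to DMSO.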

[9] = ATG_Oct_MLP_CIS: Attagene CIS-FACTORIAL HepG2 Assay for human Octamer-Binding Transcription Factor (Oct) (AID 2282993); conditions: HepG2 Attagene cis-factorial Oct reporter, mRNA; actives raise or lower the signal
How it was run: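 After 24 h compound exposure, transfected HepG2 cells were lysed for total RNA; reporter-specific cDNA was PCR-amplified, fluorescently labelled and sized by capillary electrophoresis. Bidirectional curve fitting used DMSO as baseline.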

[10] = target: Cellular tumor antigen p53 (Homo sapiens) (UniProt P04637); assay: ATG_p53_CIS: Attagene CIS-FACTORIAL HepG2 Assay for human p53 Transcription Factor (AID 2282994); conditions: HepG2 p53 cis-element reporter, Attagene mRNA; actives raise or lower the signal
How it was run: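 HepG2 cells transiently transfected with multiplexed cis-regulated reporter transcription units read endogenous TF activity. After 24 h compound exposure, reporter mRNA was quantified by RT-PCR, fluorescent labelling, HpaI digestion and capillary electrophoresis; bidirectional fits versus DMSO baseline.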

[11] = BSK_3C_TissueFactor: BioMAP Diversity Plus: 3C Assay for Tissue Factor Biomarker Activity (AID 2282997); conditions: BioMAP 3C HUVEC, tissue factor biomarker readout; actives raise or lower the signal
How it was run: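 Human vascular primary cells (umbilical vein endothelium) received test chemical; Tissue Factor was determined by ELISA at 24 h, and both gain and loss of signal versus DMSO were fitted.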

[12] = BSK_3C_uPAR: BioMAP Diversity Plus: 3C Assay for Urokinase-type plasminogen activator receptor (uPAR) Biomarker Activity (AID 2282998); conditions: BioMAP 3C HUVEC, uPAR biomarker ELISA; actives raise or lower the signal
How it was run: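 Values derive from bidirectional curve fitting relative to DMSO, which served as baseline of activity. uPAR was measured by ELISA in human umbilical vein endothelial primary cultures 24 h after compound addition.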

[13] = target: Glucocorticoid receptor (Homo sapiens) (UniProt P04150); assay: ATG_GR_TRANS: Attagene TRANS-FACTORIAL HepG2 Assay for human Glucocorticoid Receptor (GR) (AID 2282978; active = hit-call score of the fitted dose curve at least 0.9, where 1 is the maximum;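 note: activators score as hits since higher reporter transcript over DMSO is fitted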); conditions: HepG2 Attagene TRANS GR reporter, mRNA transcription
How it was run: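 Transiently transfected HepG2 cells express chimeric NR-GAL4 proteins acting on GAL4-UAS reporter units. Compounds are applied for 24 h. mRNA induction over DMSO is measured by capillary electrophoresis.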

[14] = target: Oxysterols receptor LXR-alpha (Homo sapiens) (UniProt Q13133); assay: ATG_LXRa_TRANS: Attagene TRANS-FACTORIAL HepG2 Assay for human Liver X Receptor alpha (LXRa) (AID 2282980; active = hit-call score of the fitted dose curve at least 0.9, where 1 is the maximum); conditions: HepG2 Attagene TRANS reporter, LXRa transactivation
How it was run: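 Read-out: reporter transcript levels by RT-PCR plus capillary electrophoresis, fluorescence intensity. Transiently transfected HepG2, exogenous NR-GAL4 chimera, GAL4-UAS reporters; 24 h compound exposure. Activity = increase over DMSO negative control.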

[15] = target: Oxysterols receptor LXR-beta (Homo sapiens) (UniProt P55055); assay: ATG_LXRb_TRANS: Attagene TRANS-FACTORIAL HepG2 Assay for human Liver X Receptor beta (LXRb) (AID 2282981; active = hit-call score of the fitted dose curve at least 0.9, where 1 is the maximum); conditions: HepG2 Attagene TRANS GAL4-LXRb reporter, mRNA
How it was run: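 Gain-of-signal mRNA reporter endpoint, DMSO as negative control. Transiently transfected HepG2 cells carrying the NR-Gal4 chimera and GAL4-UAS reporter units were treated 24 h; transcripts quantified by RT-PCR and capillary electrophoresis fluorescence.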

[16] = target: Hepatocyte nuclear factor 4-alpha (Homo sapiens) (UniProt P41235); assay: ATG_HNF4a_TRANS: Attagene TRANS-FACTORIAL HepG2 Assay for human Hepatocyte Nuclear Factor 4 alpha (HNF4a) (AID 2282982; active = hit-call score of the fitted dose curve at least 0.9, where 1 is the maximum); conditions: HepG2 HNF4a transactivation reporter, mRNA readout
How it was run: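 Gain-of-signal mRNA induction, relative to DMSO vehicle, was read after 24 h compound treatment of HepG2 cells bearing transfected GAL4-UAS reporters. Detection used RT-PCR, 6-FAM primer extension and capillary electrophoresis.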

[17] = target: Nuclear receptor subfamily 4 group A member 2 (Homo sapiens) (UniProt P43354); assay: ATG_NURR1_TRANS: Attagene TRANS-FACTORIAL HepG2 Assay for human Nuclear Receptor Related Protein 1 (NURR1) (AID 2282985; active = hit-call score of the fitted dose curve at least 0.9, where 1 is the maximum); conditions: HepG2 Attagene TRANS reporter, mRNA readout
How it was run: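 HepG2 / transient MRTU transfection / 24 h compound exposure / RT-PCR + CE fluorescence of reporter mRNA / gain-of-signal vs DMSO.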

[18] = target: Transcriptional activator Myb (Homo sapiens) (UniProt P10242); assay: ATG_Myb_CIS: Attagene CIS-FACTORIAL HepG2 Assay for human Myeloblastosis (Myb) Proto-Oncogene Transcription Factor (AID 2282986); conditions: HepG2 Attagene CIS-FACTORIAL Myb reporter transcription; actives raise or lower the signal
How it was run: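 Using HepG2 liver cells bearing transiently transfected cis-promoter reporter constructs, the assay measures induction or loss of reporter mRNA after 24 hours of dosing. Detection used fluorescently labeled RT-PCR products separated by capillary electrophoresis.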

[19] = ATG_GAL4_TRANS: Attagene TRANS-FACTORIAL HepG2 Assay for GAL4 (Internal Marker) (AID 2282976; active = hit-call score of the fitted dose curve at least 0.9, where 1 is the maximum); conditions: HepG2 Attagene TRANS GAL4 internal marker reporter
How it was run: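 RT-PCR/capillary electrophoresis readout of reporter mRNA. HepG2, transient MRTU transfection (GAL4-UAS reporters), 24 h compound exposure. Background-control endpoint, positive direction vs DMSO baseline.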

Measured: AC50

Chain of Estrogen-related receptor gamma (Homo sapiens) (P62508 whole entry, looked up, the tested form may be a part): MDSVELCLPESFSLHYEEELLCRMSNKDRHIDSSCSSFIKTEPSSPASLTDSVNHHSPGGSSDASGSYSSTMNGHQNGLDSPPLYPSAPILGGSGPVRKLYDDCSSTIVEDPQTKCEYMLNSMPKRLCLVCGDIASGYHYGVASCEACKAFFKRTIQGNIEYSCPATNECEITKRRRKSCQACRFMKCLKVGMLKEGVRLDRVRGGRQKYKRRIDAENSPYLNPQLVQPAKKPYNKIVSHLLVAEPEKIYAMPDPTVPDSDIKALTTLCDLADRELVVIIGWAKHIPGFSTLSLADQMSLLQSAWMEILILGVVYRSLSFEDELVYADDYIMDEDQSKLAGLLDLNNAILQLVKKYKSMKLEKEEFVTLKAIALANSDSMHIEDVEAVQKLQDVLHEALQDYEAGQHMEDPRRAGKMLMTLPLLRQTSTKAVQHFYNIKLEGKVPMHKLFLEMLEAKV
Chain of Oxysterols receptor LXR-beta (Homo sapiens) (P55055 whole entry, looked up, the tested form may be a part): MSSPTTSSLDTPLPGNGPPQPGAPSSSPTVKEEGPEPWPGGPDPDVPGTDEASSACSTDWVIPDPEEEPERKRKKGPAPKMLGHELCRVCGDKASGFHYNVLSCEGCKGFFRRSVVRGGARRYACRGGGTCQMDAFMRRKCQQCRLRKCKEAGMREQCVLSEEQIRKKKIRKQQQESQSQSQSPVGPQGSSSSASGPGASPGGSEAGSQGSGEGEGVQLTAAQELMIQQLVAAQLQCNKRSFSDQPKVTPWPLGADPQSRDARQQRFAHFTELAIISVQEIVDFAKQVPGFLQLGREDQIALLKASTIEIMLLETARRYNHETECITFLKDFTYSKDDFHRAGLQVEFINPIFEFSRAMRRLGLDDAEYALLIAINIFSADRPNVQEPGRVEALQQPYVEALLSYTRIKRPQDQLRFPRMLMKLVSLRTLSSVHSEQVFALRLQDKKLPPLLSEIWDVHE
Chain of Cellular tumor antigen p53 (Homo sapiens) (P04637 whole entry, looked up): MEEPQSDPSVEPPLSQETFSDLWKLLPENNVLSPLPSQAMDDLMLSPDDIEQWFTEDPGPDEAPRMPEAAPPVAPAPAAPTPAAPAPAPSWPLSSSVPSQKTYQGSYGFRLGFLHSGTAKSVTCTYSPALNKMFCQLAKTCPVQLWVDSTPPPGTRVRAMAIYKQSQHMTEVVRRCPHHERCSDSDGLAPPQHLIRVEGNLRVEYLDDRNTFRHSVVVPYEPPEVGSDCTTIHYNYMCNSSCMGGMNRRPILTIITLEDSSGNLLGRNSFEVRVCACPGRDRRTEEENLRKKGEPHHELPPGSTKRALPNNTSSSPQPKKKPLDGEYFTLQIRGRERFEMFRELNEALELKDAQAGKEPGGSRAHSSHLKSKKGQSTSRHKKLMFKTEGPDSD
Chain of Hepatocyte nuclear factor 4-alpha (Homo sapiens) (P41235 whole entry, looked up, the tested form may be a part): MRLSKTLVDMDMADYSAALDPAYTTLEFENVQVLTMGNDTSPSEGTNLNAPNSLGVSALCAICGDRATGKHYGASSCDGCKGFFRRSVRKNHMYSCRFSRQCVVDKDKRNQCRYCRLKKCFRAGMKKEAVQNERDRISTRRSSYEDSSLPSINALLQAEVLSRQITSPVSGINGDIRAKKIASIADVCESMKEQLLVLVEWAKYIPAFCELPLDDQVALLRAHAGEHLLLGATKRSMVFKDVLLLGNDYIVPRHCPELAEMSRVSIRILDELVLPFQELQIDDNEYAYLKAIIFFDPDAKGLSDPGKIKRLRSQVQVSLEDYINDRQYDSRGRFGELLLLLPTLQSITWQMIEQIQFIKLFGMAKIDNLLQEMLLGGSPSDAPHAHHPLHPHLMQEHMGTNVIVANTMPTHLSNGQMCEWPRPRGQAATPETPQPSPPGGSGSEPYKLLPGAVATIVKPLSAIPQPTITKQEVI
Chain of Myc proto-oncogene protein (Homo sapiens) (P01106 whole entry, looked up): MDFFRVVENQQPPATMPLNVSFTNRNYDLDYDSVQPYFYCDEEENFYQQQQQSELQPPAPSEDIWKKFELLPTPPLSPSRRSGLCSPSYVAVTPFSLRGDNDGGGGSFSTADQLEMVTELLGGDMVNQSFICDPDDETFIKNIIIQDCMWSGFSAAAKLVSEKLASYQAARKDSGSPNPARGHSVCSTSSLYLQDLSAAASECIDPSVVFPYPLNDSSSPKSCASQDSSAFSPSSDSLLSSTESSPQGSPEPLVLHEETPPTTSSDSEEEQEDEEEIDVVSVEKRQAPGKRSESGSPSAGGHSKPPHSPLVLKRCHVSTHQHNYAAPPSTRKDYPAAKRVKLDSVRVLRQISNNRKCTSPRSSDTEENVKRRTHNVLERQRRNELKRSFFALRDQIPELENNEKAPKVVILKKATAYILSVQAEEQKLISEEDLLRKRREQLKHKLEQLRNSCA
Chain of Glucocorticoid receptor (Homo sapiens) (P04150 whole entry, looked up, the tested form may be a part): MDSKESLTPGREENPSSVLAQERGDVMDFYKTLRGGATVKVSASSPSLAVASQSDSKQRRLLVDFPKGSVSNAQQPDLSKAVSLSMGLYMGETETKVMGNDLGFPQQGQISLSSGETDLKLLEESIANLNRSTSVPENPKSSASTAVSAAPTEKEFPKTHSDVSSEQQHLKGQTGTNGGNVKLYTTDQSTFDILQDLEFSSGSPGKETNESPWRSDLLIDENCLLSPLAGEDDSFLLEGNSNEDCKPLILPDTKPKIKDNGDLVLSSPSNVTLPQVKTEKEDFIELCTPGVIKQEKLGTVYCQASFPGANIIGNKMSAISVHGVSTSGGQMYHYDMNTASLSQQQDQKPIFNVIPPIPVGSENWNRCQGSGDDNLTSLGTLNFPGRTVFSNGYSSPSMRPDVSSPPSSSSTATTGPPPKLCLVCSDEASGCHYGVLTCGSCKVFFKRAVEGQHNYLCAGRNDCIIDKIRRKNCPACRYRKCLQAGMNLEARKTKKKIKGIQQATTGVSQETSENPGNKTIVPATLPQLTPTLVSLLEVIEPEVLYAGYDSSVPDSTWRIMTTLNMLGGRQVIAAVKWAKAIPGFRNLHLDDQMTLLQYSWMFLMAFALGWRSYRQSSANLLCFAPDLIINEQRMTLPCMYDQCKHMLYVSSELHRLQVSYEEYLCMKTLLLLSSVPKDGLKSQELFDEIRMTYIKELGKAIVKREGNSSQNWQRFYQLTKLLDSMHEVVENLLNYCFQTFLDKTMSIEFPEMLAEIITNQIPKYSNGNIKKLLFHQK
Chain of Nuclear respiratory factor 1 (Homo sapiens) (Q16656 whole entry, looked up): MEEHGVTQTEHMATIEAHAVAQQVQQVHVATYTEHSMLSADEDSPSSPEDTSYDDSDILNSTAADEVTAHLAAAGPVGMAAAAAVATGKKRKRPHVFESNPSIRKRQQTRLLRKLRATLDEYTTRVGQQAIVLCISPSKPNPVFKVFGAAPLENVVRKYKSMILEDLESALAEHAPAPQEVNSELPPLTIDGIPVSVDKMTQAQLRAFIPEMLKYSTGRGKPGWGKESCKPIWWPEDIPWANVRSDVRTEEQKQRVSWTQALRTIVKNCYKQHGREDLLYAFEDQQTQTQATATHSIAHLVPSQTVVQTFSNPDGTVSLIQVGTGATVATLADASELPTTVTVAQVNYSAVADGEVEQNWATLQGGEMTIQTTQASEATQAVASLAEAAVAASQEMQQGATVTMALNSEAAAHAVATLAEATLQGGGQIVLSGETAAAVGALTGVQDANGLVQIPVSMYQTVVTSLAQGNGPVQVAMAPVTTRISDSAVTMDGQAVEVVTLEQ
Chain of Nuclear receptor subfamily 4 group A member 2 (Homo sapiens) (P43354 whole entry, looked up): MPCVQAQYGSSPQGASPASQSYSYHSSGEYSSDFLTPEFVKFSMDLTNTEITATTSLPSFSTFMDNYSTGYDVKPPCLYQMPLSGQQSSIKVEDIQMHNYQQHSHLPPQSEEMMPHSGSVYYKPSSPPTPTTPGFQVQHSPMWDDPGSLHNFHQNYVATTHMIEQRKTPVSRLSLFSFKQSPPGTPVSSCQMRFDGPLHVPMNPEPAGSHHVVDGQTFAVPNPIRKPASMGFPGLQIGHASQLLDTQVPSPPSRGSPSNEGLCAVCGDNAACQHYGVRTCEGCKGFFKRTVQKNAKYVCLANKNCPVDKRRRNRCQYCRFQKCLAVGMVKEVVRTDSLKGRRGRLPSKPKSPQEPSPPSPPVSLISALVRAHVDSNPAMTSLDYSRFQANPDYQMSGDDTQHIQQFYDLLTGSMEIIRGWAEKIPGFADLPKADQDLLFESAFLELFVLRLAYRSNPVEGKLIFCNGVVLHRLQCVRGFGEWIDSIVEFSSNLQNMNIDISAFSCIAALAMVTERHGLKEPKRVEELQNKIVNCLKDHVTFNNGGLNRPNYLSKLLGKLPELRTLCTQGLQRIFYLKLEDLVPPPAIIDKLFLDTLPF
Chain of Transcriptional activator Myb (Homo sapiens) (P10242 whole entry, looked up): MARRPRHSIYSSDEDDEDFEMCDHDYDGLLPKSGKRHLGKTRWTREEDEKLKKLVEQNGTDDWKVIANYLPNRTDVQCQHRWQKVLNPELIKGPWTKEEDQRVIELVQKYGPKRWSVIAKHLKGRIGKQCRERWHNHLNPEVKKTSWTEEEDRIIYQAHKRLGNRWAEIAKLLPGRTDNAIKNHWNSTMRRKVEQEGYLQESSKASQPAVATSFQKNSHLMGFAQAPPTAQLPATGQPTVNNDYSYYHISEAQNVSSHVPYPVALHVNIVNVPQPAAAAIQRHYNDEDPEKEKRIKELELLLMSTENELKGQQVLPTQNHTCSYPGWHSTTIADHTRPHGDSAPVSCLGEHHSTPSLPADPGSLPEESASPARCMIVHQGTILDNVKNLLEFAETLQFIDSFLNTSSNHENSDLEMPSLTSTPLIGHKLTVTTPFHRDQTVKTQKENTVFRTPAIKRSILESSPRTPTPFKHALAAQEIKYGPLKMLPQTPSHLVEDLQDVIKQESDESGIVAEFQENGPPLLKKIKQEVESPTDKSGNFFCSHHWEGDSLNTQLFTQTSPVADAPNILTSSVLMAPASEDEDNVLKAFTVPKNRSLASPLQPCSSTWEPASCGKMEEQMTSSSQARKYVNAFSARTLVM

CCc1cccc(C)c1N(C(=O)CCl)C(C)COC (configuration not stated)
active: [8] 5.18 µM | [9] 14.2 µM
not listed: [13] | [14] | [15] | [16] | [17] | [18] | [19]
inactive: all other assays above

CSC1=N[C@@](C)(c2ccccc2)C(=O)N1Nc1ccccc1
active: [8] 4.24 µM | [9] 10.7 µM | [11] 1.68 µM | [12] 7.46 µM
not listed: [1] | [7] | [19]
inactive: all other assays above

COc1cc(OC)nc(Sc2cccc(Cl)c2C(=O)O)n1
not listed: [16] | [19]
inactive: all other assays above

COP(=O)(NC(C)=O)SC (configuration not stated)
not listed: [1] | [3] | [7] | [17] | [19]
inactive: all other assays above

CNC(=O)ON=C(SC)C(=O)N(C)C
active: [8] 24.9 µM | [9] 18.9 µM
not listed: [2] | [3] | [13] | [14] | [17] | [18] | [19]
inactive: all other assays above

CCOP(=S)(OCC)OC(Cl)C(Cl)(Cl)Cl (configuration not stated)
active: [7] 26.4 µM | [8] 50 µM | [9] 29.2 µM
not listed: [13] | [18] | [19]
inactive: all other assays above

CCOP(=S)(Oc1cnc(C(C)(C)C)nc1)OC(C)C (configuration not stated)
active: [14] 9.2 µM | [15] 11.1 µM | [7] 22.4 µM | [8] 14.1 µM | [9] 2.06 µM | [11] 31.9 µM | [12] 36.2 µM
not listed: [3] | [17] | [18] | [19]
inactive: all other assays above

O=[N+]([O-])c1cc(C(F)(F)F)c(Cl)c([N+](=O)[O-])c1Nc1ncc(C(F)(F)F)cc1Cl
active: [4] 21.5 µM | [7] 11.9 µM | [8] 2.7 µM | [11] 1.16 µM and 2.68 µM | [12] 1.05 µM and 3.18 µM
inactive: [19] | [13] | [14] | [15] | [16] | [2] | [3] | [17] | [18] | [4] | [5] | [6] | [7] | [8] | [9]
